An excerpt weighted towards active compounds, which were near 7.8% of everything screened.
HCV inh = qHTS Assay for Inhibitors of Hepatitis C Virus (HCV). Huh7.5.1 HCVcc-Cre infection, luciferase reporter, 44 h. Potency, µM (top dose mostly 41.8 µM), for inactives: at the top dose activity change, negative = inhibition, hits mostly inhibitors. hit rate 3.4% among 340,000. AID 651820, 2012; active = well fitted inhibition curve with a large enough effect; inconclusive = small, poorly fitted or top-dose-only effect, or another doubt; inactive = no such curve, though single readings can be large or run the other way; note: potency is the fitted concentration of half-maximal effect
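HCVcc-Cre virus at an moi near 0.5 was added right after compound to cells cultured 4 h from seeding (1,000 cells/well). Luciferase activity was determined 44 h later, 15 min after substrate addition at RT.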
MARV entry inh = qHTS for inhibitors of binding or entry into cells for Marburg Virus; hit rate 1.8% among 300,000; AID 540276, 2011; Marburg virus pseudotyped entry inhibition, cell reporter; Potency, µM (titrated, usually from 37.8 µM), without a hit: top-dose activity change, negative = inhibition, actives largely listed as inhibitors; calls by dose curve; tested in HEK293 cells; note: potency is the fitted concentration of half-maximal effect
VACV Venus inh = qHTS for Stage-Specific Inhibitors of Vaccinia Orthopoxvirus: Venus Reporter Primary qHTS; Potency, µM (doses to about 36.5 µM), for the others: at the highest dose activity change, negative = inhibition, hits mostly inhibitors; Vaccinia virus Venus reporter expression, fluorescence; hit rate 0.46% among 330,000; calls by dose curve; tested in A549 cells; note: potency is the fitted concentration of half-maximal effect; nearly all actives have a fitted effect of over 30% in size
VACV mCherry inh = qHTS for Stage-Specific Inhibitors of Vaccinia Orthopoxvirus: mCherry Reporter Primary qHTS; hit rate 0.63% among 310,000; Potency, µM (top dose mostly 36.5 µM), without a hit: top-dose activity change, negative = inhibition, actives largely listed as inhibitors; Vaccinia virus mCherry reporter infection, fluorescence; calls by dose curve; tested in A549 cells; note: potency is the fitted concentration of half-maximal effect; nearly all actives have a fitted effect of over 35% in size
HCMV antiviral = qHTS Assay for inhibitors of the human cytomegalovirus (HCMV). activity change, negative = inhibition, % at 57.5 µM. hit rate 4.5% among 410,000. HFF cells, HCMV-luciferase reporter, 72 h; active compounds read low. AID 1259415, 2018; in the data active = activity change below about -60%; inconclusive = no clear call, values can overlap the other calls; inactive = above about -39%
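Cell-based, HFFs, 1000 cells/well, 16 h 37C; cpds in DMSO + HCMV-luc, MOI 1 PFU/cell; 72 h 37C; OneGlo luminescence after 5 min RT; norm. to buffer vs Salinomycin 10uM.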
Lassa entry inh = qHTS for Inhibitors of binding or entry into cells for Lassa Virus; Lassa virus pseudotype entry inhibition, cell reporter; Potency, µM (top dose mostly 37.9 µM), without a hit: top-dose activity change, negative = inhibition, hits mostly inhibitors; hit rate 1.2% among 300,000; AID 540256, 2011; calls by dose curve; tested in HEK293 cells; note: potency is the fitted concentration of half-maximal effect; nearly all actives have a fitted effect of over 50% in size
Active calls of the source: *; i = inactive; u = inconclusive; x = no result given; + = active, no number; [ ] = remark or other dose. % is set by controls: 0 for no effect and ±100 for the full control effect.

SMILES | HCV inh | MARV entry inh | VACV Venus inh | VACV mCherry inh | HCMV antiviral | Lassa entry inh
O=C(Nc1sc2c(c1C(=O)O)CCCC2)c1ccc(Cl)cc1 | u | 6.3µM* | -27% | -9% | 17 | 7.9µM*
Cc1cc(C)cc(NC(=O)c2cc(CN3CCCC3)on2)c1 | x | x | -8% | -3% | 24 | 17%[46.1 µM]
CCN1CCN(c2sc(S(C)(=O)=O)nc2S(=O)(=O)c2ccc(C)cc2)CC1 | u | x | x | x | -91* | x
Cc1ccccc1OCC(=O)Nc1ccc2nc(SCC(=O)N3CCOCC3)sc2c1 | x | -20%[46.1 µM] | -6% | -3% | -78* | 7%[46.1 µM]
Cc1nc2ccn(Cc3ccco3)c(=O)c2cc1C(=O)NCc1ccc(F)cc1 | x | x | -13% | -15% | 5 | u
CCOc1ccc(-n2c(=O)c3sccc3n(CC(=O)Nc3cccc(OC)c3)c2=O)cc1 | 18% | x | x | x | + | x
CCOc1ccccc1-c1nc(-c2ccc(-c3ccccc3)nc2OCC)no1 | x | u | -12% | -4% | -5 | u
Cc1nn(C2CCS(=O)(=O)C2)c(Cl)c1/C=C/C(=O)OCC(=O)c1c[nH]c2ccccc12 (stereo not drawn) | 22µM* | u | -17% | -17% | 12 | -15%
O=C(c1ccc(Cl)cc1)C1CCCN(Cc2ccc3ncccc3c2)C1 (stereo not drawn) | u | u | -23% | i | -75* | x
COc1ccc(-n2cc(CNCC3CCOCC3)c(-c3cccc(F)c3)n2)cc1 | 4% | x | x | x | -89* | x
COc1ccccc1N1CCN(c2ccc(-c3ccccc3)nn2)CC1 | u | 1.6µM* | -26% | u | -96* | 3.5µM*
Cc1nn(-c2ccccn2)c2c1C(=O)C(Br)CC2 (stereo not drawn) | -5% | u | -14% | -24% | x | -5%
CCO[C@H]1OC(C(=O)N2CCN(Cc3ccccc3)CC2)=C[C@@H](c2ccc(C(F)(F)F)cc2)[C@@H]1CCCO | u | x | u | i | -86* | x
Cc1ccc(N(C(=O)CNC(=O)c2ccco2)C(C(=O)NC2CCCC2)c2ccncc2)cc1F (stereo not drawn) | 19% | 4%[46.1 µM] | -1% | -15% | 18 | 0%
CCOC(=O)c1c(NC(=O)CSc2c[nH]c3ccccc23)sc2c1CCCC2 | 11µM* | 13µM* | -25% | u | -17 | u
CCOC(=O)N1CCC(NC(=O)c2ccc3c(c2)sc2nc(-c4ccccc4)cn23)CC1 | u | 11µM* | u | u | x | u
CCOC(=O)N1CCC(NC(=O)c2cnn(-c3cccc(C)c3)c2-n2cccc2)CC1 | x | x | -12% | -10% | 0 | -19%[46.1 µM]
CC(C)Cn1c(N)c(C(=O)COC(=O)c2ccccc2F)c(=O)n(C)c1=O | 11µM* | -1%[46.1 µM] | -3% | -14% | -21 | -25%[46.1 µM]
COc1ccc2cc(Br)ccc2c1CC(=O)N(C)C | -18% | -3%[46.1 µM] | -7% | -6% | -11 | x
CN1C=C/C(=C\c2cc[n+](C)c3ccccc23)c2ccccc21 | 4.5µM* | x | x | x | -100* | x
C/C(=N\Nc1nncc2ccccc12)c1ccc(C(C)(C)C)cc1 | 2.5µM* | u | 2% | -6% | x | u
CCN1C(=O)/C(=C\c2ccco2)C(C(=O)OC)=C1C | 13µM* | -22% | x | x | 27 | -2%
C[C@H](N)C(=O)NC[C@H]1O[C@@H](n2cnc3c(N)ncnc32)[C@H](O)[C@@H]1O | 0% | x | 2% | -13% | -75* | x
CCOC(=O)N1CCC(NC(=O)c2cnn(-c3ccc(C)cc3)c2-n2cccc2)CC1 | x | x | -11% | -11% | -2 | 3%[46.1 µM]
CC(C)Oc1ccc(C(=O)Nc2ccc(N3CCN(C(=O)c4ccco4)CC3)cc2)cc1 | -11% | -2%[46.1 µM] | 6% | -12% | -39 | u
SMILES | HCV inh | MARV entry inh | VACV Venus inh | VACV mCherry inh | HCMV antiviral | Lassa entry inh
COc1ccc(N2CCN(C(=O)CSc3ccc(C)cc3)CC2)cc1 | 8% | 20%[14.2 µM] | -7% | -6% | -5 | 14%
O=C(COc1ccccc1F)Nc1ccc2oc(-c3cccc(Cl)c3)nc2c1 | x | 5%[46.1 µM] | -28% | -22% | 41 | 9%[46.1 µM]
COC(=O)c1ccc(NC(=O)NCCn2nnc3cc(S(=O)(=O)N(C)C)ccc32)cc1 | x | x | -5% | -1% | 8 | 5%[46.1 µM]
O=C(c1ccc(-c2ccc([N+](=O)[O-])cc2)o1)N1CCCCC1 | -6% | 3% | x | x | 17 | -27%
Cc1cc(-c2nc3ccccc3s2)ccc1N | -17% | u | -19% | -22% | -3 | 3.5µM*
O=C1C2CCCN2C(c2cccs2)N1c1ccc(Cl)cc1 (stereo not drawn) | 1% | u | x | x | -74* | 7.3µM*
COc1ccc2c(c1OC)C(=O)OC2Nc1nc(-c2ccc(-c3ccccc3)cc2)cs1 (stereo not drawn) | 8.9µM* | -38% | u | u | 42 | u
CCc1nn2c(=O)cc(N3CCN(c4cc(C)nc5ccccc45)CC3)nc2s1 | 19% | x | x | x | x | x
COc1ccc(C(CNC(=O)c2cc(S(=O)(=O)N3CCN(c4ccccc4)CC3)ccc2Cl)N(C)C)cc1 (stereo not drawn) | 16µM* | x | x | x | -39 | x
COc1cc(C(=O)/C=C/c2cccnc2)ccc1O | 7% | u | 8.9µM* | 3.5µM* | 12 | u
CN(C)c1ccc(/C=N/NC(=O)C2CC2c2ccccc2)cc1 (stereo not drawn) | -9% | x | x | x | 32 | x
Brc1cccc[n+]1CCC[n+]1ccccc1Br | x | x | -11% | i | x | x
CC1=C(c2ccc(F)cc2)S(=O)(=O)N=C1N1CCC(C(=O)NCCc2ccco2)CC1 | x | x | -8% | -6% | -5 | 6%[46.1 µM]
CN(C)c1ccc(/C=N\NC(=O)c2csnn2)cc1 | -3% | 14µM* | -17% | -16% | 94 | u
Cn1c(=O)c2c(nc(NCCc3ccccc3)n2Cc2ccc(F)cc2)n(C)c1=O | u | x | u | u | -24 | x
COc1cc(NC(=O)CC2C(=O)N(c3cccc(C)c3)C(=O)N2Cc2cccs2)cc(OC)c1 (stereo not drawn) | x | x | -7% | -5% | -31 | -28%[46.1 µM]
CC(C)c1ccc(C2C3=C(COC3=O)Nc3cc4c(cc32)OCO4)cc1 (stereo not drawn) | -46% | u | u | u | -88* | u
CCN(CC)c1cc(C)c2cc(NC(=O)c3cccc(F)c3)ccc2n1 | x | u | -11% | -10% | u | -22%[46.1 µM]
CCOc1ccc(Br)cc1C(=O)N/N=C/c1c[nH]c2ccccc12 | 13µM* | x | x | x | 13 | x
CC(C)(C)C(=O)NC(=S)Nc1cccc(C(=O)O)c1 | -8% | u | -9% | -15% | -3 | 3%[46.1 µM]
Oc1ccccc1Oc1c(F)c(F)nc(N2CCCC2)c1F | -27% | u | x | x | -13 | 4.6µM*
COc1ccc2c(C)c(CCC(=O)NCc3ccc(Cl)cc3)c(=O)oc2c1C | x | 9%[46.1 µM] | -9% | -9% | -6 | 1%[46.1 µM]
CCOC(=O)c1cccc(N2C(N)=NC(N)=NC2(C)C)c1 | -6% | 12% | -5% | x | u | 16%
